Several values for one entry are separate records, joined by “and”; a condition that tells them apart may be missing. Equal values may be shown once. Inconclusive results are not listed. Activity calls are given as the source filed them. Unless noted, calls come from the whole dose curve; as a rule, active = well fitted curve in the direction sought with a large enough effect in the repeat runs; inconclusive = weak or mixed curves; inactive = no such curve, though single readings can be large; an effect the other way counts as inactive or inconclusive.
Key:
[1] = qHTS assay for small molecules that induce genotoxicity in human embryonic kidney cells expressing luciferase-tagged ATAD5 (AID 651632); note: nearly all actives have a fitted effect of over 15% in size
How it was run: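 Luminescence read-out: after 16 hr compound exposure at 37C, ATAD5-luciferase HEK293T cells received Amplite, 30 min RT, then CCD imaging. A rise in signal marks genotoxic stress.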

[2] = qHTS assay for small molecule agonists of the p53 signaling pathway - cell viability (AID 651633; calls by dose curve;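 note: p53RE-bla HCT reporter cells with a stable beta-lactamase p53 reporter; nearly all actives have a fitted effect of over 30% in size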)
How it was run: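 p53RE-bla cells were treated with compound for 16 hours at 37 C. Cytotoxicity was then measured as CellTiter-Glo luminescence after 30 min at room temperature.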

[3] = qHTS assay for small molecules that induce genotoxicity in human embryonic kidney cells expressing luciferase-tagged ATAD5 - cell viability (AID 651634; calls by dose curve; note: nearly all actives have a fitted effect of over 25% in size)
How it was run: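 HEK293T ATAD5-luc cells, 2,000/well; compound 15.5 hr, 37C/5% CO2; CellTiter-Fluor 30 min, 37C; fluorescence read.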

[4] = qHTS assay to test for compound auto fluorescence at 590 nm (red) in HepG2 cells (AID 720674)
How it was run: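 Seeding: 2,000 HepG2 cells/well, MEM/10% FBS, overnight 37 C. Dosing: compound vs DMSO. Incubation: 1 hr, 37 C, 5% CO2. Read: fluorescence 540 ex/590 em, Rose Bengal sodium as red reference.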

[5] = qHTS assay to test for compound auto fluorescence at 535 nm (green) in HepG2 cells (AID 720675)
[6] = qHTS assay to test for compound auto fluorescence at 460 nm (blue) in HEK293 cells (AID 720678)
How it was run: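 Blue read-out at excitation 405 nm and emission 460 nm follows overnight compound exposure of HEK293 cells at 37C in 5% CO2. Activity is given as auto fluorescence equivalency to triamterene.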

[7] = qHTS assay to test for compound auto fluorescence at 535 nm (green) in HEK293 cells (AID 720680)
[8] = qHTS assay to test for compound auto fluorescence at 460 nm (blue) in HEK293 cell free culture (AID 720681)
How it was run: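 Compounds were added to cell-free DMEM with 10% FBS and fluorescence read directly. The blue channel used 405 nm excitation and 460 nm emission, with triamterene as the reference fluorophore.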

[9] = qHTS assay to test for compound auto fluorescence at 535 nm (green) in HEK293 cell free culture (AID 720682)
How it was run: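 No cells present: wells hold DMEM supplemented with 10% FBS, into which compound or vehicle is pinned. Green emission is then recorded (485 nm excitation, 535 nm emission) and scaled to fluorescein.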

[10] = qHTS assay to test for compound auto fluorescence at 590 nm (red) in HEK293 cell free culture (AID 720683)
How it was run: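 Cell-free wells of DMEM with 10% FBS received compound, and intrinsic fluorescence was read at excitation/emission 540/590 nm. Values expressed as equivalence to Rose Bengal sodium.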

[11] = qHTS assay to test for compound auto fluorescence at 590 nm (red) in HepG2 cell free culture (AID 720684)
How it was run: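 Rose Bengal sodium served as the reference for red signal. Test compounds were dispensed into serum-containing MEM (10% FBS) without cells, and plates were read at 540/590 nm.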

[12] = qHTS assay to test for compound auto fluorescence at 460 nm (blue) in HepG2 cell free culture (AID 720685)
How it was run: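 Cell-free plates of MEM plus 10% FBS received 23 nL compound or DMSO vehicle; blue-channel (405/460 nm) intensity scored against triamterene as reference fluorophore.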

[13] = qHTS assay to test for compound auto fluorescence at 535 nm (green) in HepG2 cell free culture (AID 720686)
[14] = qHTS assay to test for compound auto fluorescence at 460 nm (blue) in HepG2 cells (AID 720687)
How it was run: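 HepG2 cells in MEM with 10% FBS, attached overnight at 37 C, were exposed to compound or DMSO for 1 hr at 37 C, 5% CO2. Blue fluorescence was read at 405/460 nm, with triamterene as reference fluorophore.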

[15] = qHTS assay for small molecule disruptors of the mitochondrial membrane potential - cell viability (AID 720634; calls by dose curve;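 note: human HepG2 liver cancer cells; nearly all actives have a fitted effect of over 20% in size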)
How it was run: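 Luminescence from CellTiter-Glo (ATP content) gave viability in HepG2 cells, read in the same wells as the MMP dye assay after 1 hr compound exposure at 37 C.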

[16] = qHTS assay to test for compound auto fluorescence at 590 nm (red) in HEK293 cells (AID 720679)
How it was run: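 Red channel, Ex/Em 540/590nm; signal expressed as equivalency to Rose Bengal sodium. HEK293, 2,000 cells/well, 10% dialyzed FBS; 23 nL compound pinned after 4-5 hr attachment; overnight 37C/5% CO2 before reading.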

[17] = molecular target: Glucocorticoid receptor (Homo sapiens) (UniProt P04150); experiment: qHTS assay to identify small molecule agonists of the glucocorticoid receptor (GR) signaling pathway (AID 720691; active = well fitted activation curve with a large enough effect in the signal ratio in the repeat runs, not every such curve was filed as active; the % refers to the signal ratio); settings: GR-bla HeLa, beta-lactamase reporter ratio, 18 h; activation: at 62.4 µM (top of the series)
How it was run: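 HeLa GR-bla reporter line; cells pre-incubated 4 h, compound in DMSO 18 h at 37 C; LiveBLAzer B/G FRET substrate 2 h RT; fluorescence intensity read-out.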

[18] = molecular target: Glucocorticoid receptor (Homo sapiens) (UniProt P04150); experiment: qHTS assay to identify small molecule antagonists of the glucocorticoid receptor (GR) signaling pathway (AID 720692; active = well fitted inhibition curve with a large enough effect in the signal ratio in the repeat runs, not every such curve was filed as active; the % refers to the signal ratio)
How it was run: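 Read-out: beta-lactamase FRET substrate fluorescence, 2 h at room temperature, in HeLa cells stably carrying a GRE-driven bla reporter. Compounds were co-incubated with 5 nM dexamethasone agonist (final) for 18 h at 37 C.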

[19] = qHTS assay for small molecule disruptors of the mitochondrial membrane potential (AID 720635); note: potency is the fitted concentration of half-maximal effect
How it was run: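 HepG2 cells exposed to compound 1 hr at 37C, then Mito-MPS dye 30 min. Ratio read of aggregate (540/590 nm) versus monomer (490/535 nm) fluorescence.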

[20] = qHTS assay for small molecule agonists of the p53 signaling pathway (AID 651631; calls by dose curve; note: nearly all actives have a fitted effect of over 15% in size; note: potency is the fitted concentration of half-maximal effect)
How it was run: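 Agonist mode screen using a stably integrated beta-lactamase gene under p53 response elements in HCT-116 cells. Compound exposure lasts 16 h at 37 °C; fluorescence intensity is measured following 2 h FRET substrate loading.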
% is set by controls: 0 for no effect and ±100 for the full control effect.

Chain of Glucocorticoid receptor (Homo sapiens) (P04150 whole entry, looked up): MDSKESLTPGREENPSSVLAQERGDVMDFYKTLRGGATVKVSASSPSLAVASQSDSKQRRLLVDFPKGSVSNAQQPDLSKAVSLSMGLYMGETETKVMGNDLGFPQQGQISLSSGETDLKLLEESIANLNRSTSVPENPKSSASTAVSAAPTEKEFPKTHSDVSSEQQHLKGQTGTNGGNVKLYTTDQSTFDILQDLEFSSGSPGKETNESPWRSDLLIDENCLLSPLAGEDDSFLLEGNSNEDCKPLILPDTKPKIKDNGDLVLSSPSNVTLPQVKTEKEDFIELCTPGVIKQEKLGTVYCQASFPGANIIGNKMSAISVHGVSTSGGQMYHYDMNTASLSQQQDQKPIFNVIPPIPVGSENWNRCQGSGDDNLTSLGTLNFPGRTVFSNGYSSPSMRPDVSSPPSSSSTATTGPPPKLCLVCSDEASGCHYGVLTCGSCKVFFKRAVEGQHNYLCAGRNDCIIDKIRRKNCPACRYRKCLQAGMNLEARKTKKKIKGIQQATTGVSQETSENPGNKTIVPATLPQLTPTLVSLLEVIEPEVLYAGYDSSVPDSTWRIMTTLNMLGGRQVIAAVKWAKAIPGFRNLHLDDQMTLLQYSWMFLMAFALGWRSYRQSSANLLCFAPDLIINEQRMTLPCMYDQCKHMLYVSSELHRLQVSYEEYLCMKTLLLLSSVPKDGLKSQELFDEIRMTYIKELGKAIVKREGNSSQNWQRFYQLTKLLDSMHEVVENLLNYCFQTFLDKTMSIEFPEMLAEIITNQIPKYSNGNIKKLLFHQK

CC1=CCC2CC1C2(C)C (centres undefined)
inactive: outcome [1] | Potency [2] | Potency [3] | outcome [4] | outcome [5] | outcome [6] | outcome [7] | outcome [8] | outcome [9] | outcome [10] | outcome [11] | outcome [12] | outcome [13] | outcome [14]

CCN(CC)c1ccc(C(=O)c2ccccc2C(=O)O)c(O)c1
inactive: outcome [1] | Potency [2] | Potency [3] | Potency [15] | outcome [4] | outcome [5] | outcome [6] | outcome [16] | outcome [7] | outcome [8] | outcome [9] | outcome [10] | outcome [11] | outcome [12] | outcome [13] | outcome [14] | Potency [17] | Potency [18]

COS(C)(=O)=O
inactive: outcome [1] | Potency [2] | Potency [3] | Potency [15] | Potency [19] | outcome [4] | outcome [5] | outcome [6] | outcome [16] | outcome [7] | outcome [8] | outcome [9] | outcome [10] | outcome [11] | outcome [12] | outcome [13] | outcome [14] | Potency [17] | Potency [18]

C=C(C)C(=O)Nc1ccc(Cl)c(Cl)c1
inactive: outcome [1] | Potency [2] | Potency [3] | outcome [4] | outcome [5] | outcome [7] | outcome [8] | outcome [9] | outcome [10] | outcome [11] | outcome [12] | outcome [13] | outcome [14]
active: Potency [19] 19.5 µM and 30.5 µM

O=C(O)CCCC[C@@H]1SC[C@@H]2NC(=O)N[C@@H]21
inactive: outcome [1] | Potency [2] | Potency [3] | Potency [15] | Potency [19] | outcome [4] | outcome [5] | outcome [6] | outcome [16] | outcome [7] | outcome [8] | outcome [9] | outcome [10] | outcome [11] | outcome [12] | outcome [13] | outcome [14] | Potency [17] | Potency [18]

CC1CCC(C(C)C)C(O)C1 (centres undefined)
inactive: outcome [1] | Potency [2] | Potency [3] | Potency [15] | Potency [19] | outcome [4] | outcome [5] | outcome [7] | outcome [8] | outcome [9] | outcome [10] | outcome [11] | outcome [12] | outcome [13] | outcome [14]

O=C(Oc1ccccc1)c1ccccc1
inactive: outcome [1] | Potency [2] | Potency [3] | Potency [15] | Potency [19] | outcome [4] | outcome [5] | outcome [7] | outcome [8] | outcome [9] | outcome [10] | outcome [11] | outcome [12] | outcome [13] | outcome [14]

O=C(O)c1ccccc1C(c1ccc(O)cc1)c1ccc(O)cc1
inactive: outcome [1] | Potency [2] | Potency [3] | Potency [15] | outcome [4] | outcome [5] | outcome [7] | outcome [8] | outcome [9] | outcome [10] | outcome [11] | outcome [12] | outcome [13] | outcome [14] | Potency [17] | Potency [18]

OCc1cccnc1
inactive: outcome [1] | Potency [3] | Potency [15] | outcome [4] | outcome [5] | outcome [6] | outcome [16] | outcome [7] | outcome [8] | outcome [9] | outcome [10] | outcome [11] | outcome [12] | outcome [13] | outcome [14]

O=[N+]([O-])c1ccc(/C=C/c2ccc([N+](=O)[O-])cc2S(=O)(=O)O)c(S(=O)(=O)O)c1
inactive: outcome [1] | Potency [2] | Potency [3] | Potency [15] | Potency [19] | outcome [4] | outcome [5] | outcome [6] | outcome [16] | outcome [7] | outcome [8] | outcome [9] | outcome [10] | outcome [11] | outcome [12] | outcome [13] | outcome [14] | Potency [17] | Potency [18]

CCCSc1ccc2nc(NC(=O)OC)[nH]c2c1
inactive: Potency [2] | Potency [15] | outcome [4] | outcome [5] | outcome [7] | outcome [8] | outcome [9] | outcome [10] | outcome [11] | outcome [12] | outcome [13] | outcome [14] | Potency [17]
active: Potency [20] 320 nM and 306 nM | Potency [19] 4.52 µM and 12.2 µM

CCCCC(CC)COC(=O)CCCCC(=O)OCC(CC)CCCC (centres undefined)
inactive: Potency [20] | Potency [2] | Potency [15] | outcome [4] | outcome [5] | outcome [6] | outcome [16] | outcome [7] | outcome [8] | outcome [9] | outcome [10] | outcome [11] | outcome [12] | outcome [13] | outcome [14] | Potency [17] | Potency [18]

Cc1ccc2oc(=O)ccc2c1
inactive: outcome [1] | Potency [2] | Potency [3] | Potency [15] | Potency [19] | outcome [4] | outcome [5] | outcome [16] | outcome [7] | outcome [8] | outcome [9] | outcome [10] | outcome [11] | outcome [12] | outcome [13] | outcome [14] | Potency [17] | Potency [18]

CCN(CC)CCCC(C)Nc1ccnc2cc(Cl)ccc12 (centres undefined)
inactive: outcome [1] | activity, negative = cytotoxicity [3] -6.84% [at 8.08 µM] | outcome [4] | outcome [5] | outcome [6] | outcome [7] | outcome [8] | outcome [9] | outcome [10] | outcome [11] | outcome [12] | outcome [13] | outcome [14] | Potency [17] | Potency [18]
